{"source": "PubChem BioAssay (EPA / NIEHS)", "note": "“And” between values parts separate entries of the source, which are not always exact repeats. Equal entries are not always repeated. The source made the active and inactive calls. Rule for the calls: active = hit-call score of the fitted dose curve at least 0.9, where 1 is the maximum; inactive = score below 0.9."}
{"read-out": "Vascular cell adhesion molecule 1 (VCAM1), VCAM1 (gene 7412)", "assay": "BSK_4H_VCAM1: BioMAP Diversity Plus: 4H Assay for Vascular cell adhesion molecule 1 (VCAM1) Biomarker Activity (AID 2283033)", "conditions": "primary human endothelial cells (HUVEC); actives raise or lower the signal", "experimental": "BSK_4H is a cell-based, multiplexed-readout assay that uses umbilical vein endothelium, a human vascular primary cell, with measurements taken at 24 hours after chemical dosing in a 96-well plate.BSK_4H_VCAM1 is an assay component measured in the BSK_4H assay. It measures VCAM-1 antibody related to regulation of gene expression using ELISA technology.Data from the assay component BSK_4H_VCAM1 was analyzed into 1 assay endpoint. This assay endpoint, BSK_4H_VCAM1, was analyzed with bidirectional fitting relative to DMSO as the negative control and baseline of activity. Using a type of binding reporter, gain or loss-of-signal activity can be used to understand changes in the signaling as they relate to the gene VCAM1. Furthermore, this assay endpoint can be referred to as a primary readout, because this assay has produced multiple assay endpoints where this one serves a signaling function. To generalize the intended target to other relatable targets, this assay endpoint is annotated to the cell adhesion molecules intended target family, where the subfamily is Immunoglobulin CAM.\nThe levels of cell surface (or secreted, indicated by the prefix \"s\") biomarker endpoints were measured by ELISA. Overt cytotoxicity to cells in confluent adherent cultures (all systems other than the BT system) was assessed by measuring total protein levels using sulforhodamine B (SRB) staining in parallel cultures at the time of biomarker measurements, indicated as SRB endpoints. For proliferation assays for adherent cell types, individual cell types are cultured at sub-confluence and relative cell numbers quantified by SRB staining at time points optimized for each system (48 h: 3C and CASM3C systems; 72 h: BT and HDF3CGF systems; 96 h: SAg system). SRB was performed by staining cells with 0.1% SRB after fixation with 10% TCA and reading wells at 560 nm.Viability and proliferation of PBMC (T cells) was quantified by Alamar Blue reduction for the SAg and BT systems. For PBMC viability (referred to as PBMC Cytotoxicity within the assay endpoint names), cells were plated (75,000/well in a 96-well plate) and then chemical samples added for 1 h before addition of activators, SEB and TSST-1 (20 ng/mL final concentration each). Cells were incubated for 90 h. Then, Alamar Blue (20 uL/well) (Invitrogen, Cat DAL1100) was added for 6 h, and the plates were read with a fluorescence microplate reader at 546/580 nm (excitation/emission). For PBMC proliferation, cells were plated and activated as above but incubated for only 16 h prior to addition of Alamar Blue. Plates were read after 6 h."}
{"molecule": "Cc1ccn2nc(S(=O)(=O)Nc3c(F)cccc3F)nc2n1", "outcome": "inactive"}
{"molecule": "CC(C)[C@H](C(=O)O[C@H](C#N)c1cccc(Oc2ccccc2)c1)c1ccc(Cl)cc1", "AC50": "2.95 µM (active)"}
{"molecule": "CCC(CC)Nc1c([N+](=O)[O-])cc(C)c(C)c1[N+](=O)[O-]", "AC50": "20 µM (active)"}
{"molecule": "CCOP(=S)(OCC)Oc1ccc([N+](=O)[O-])cc1", "outcome": "inactive"}
{"molecule": "CC1(C(=O)Nc2ccc(O)c(Cl)c2Cl)CCCCC1", "outcome": "inactive"}
{"molecule": "CC(COc1ccc(Oc2ccccc2)cc1)Oc1ccccn1", "note": "(stereo not given)", "outcome": "inactive"}
{"molecule": "CC(C1CC1)C(O)(Cn1cncn1)c1ccc(Cl)cc1", "note": "(stereo not given)", "outcome": "inactive"}
{"molecule": "C#CCC1=C(C)C(OC(=O)C2C(C=C(C)C)C2(C)C)CC1=O", "note": "(stereo not given)", "outcome": "inactive"}
{"molecule": "COP(=O)(OC)C(O)C(Cl)(Cl)Cl", "note": "(stereo not given)", "outcome": "inactive"}
{"molecule": "CON=C(C(=O)OC)c1ccccc1CON=C(C)c1cccc(C(F)(F)F)c1", "outcome": "inactive"}
{"molecule": "CC(=NC#N)N(C)Cc1ccc(Cl)nc1", "outcome": "inactive"}
{"molecule": "CNc1cnn(-c2cccc(C(F)(F)F)c2)c(=O)c1Cl", "outcome": "inactive"}
{"molecule": "CC(Oc1cccc(Cl)c1)C(=O)O", "note": "(stereo not given)", "outcome": "inactive"}
{"molecule": "O=[N+]([O-])c1cc(C(F)(F)F)c(Cl)c([N+](=O)[O-])c1Nc1ncc(C(F)(F)F)cc1Cl", "AC50": "1 µM (active) and 2.33 µM (active)"}
{"molecule": "CCCCN(CC)c1c([N+](=O)[O-])cc(C(F)(F)F)cc1[N+](=O)[O-]", "AC50": "20 µM (active)"}
{"molecule": "CNC(=O)Oc1cccc2c1OC(C)(C)O2", "AC50": "20 µM (active)"}
{"molecule": "COP(=O)(NC(C)=O)SC", "note": "(stereo not given)", "outcome": "inactive"}
{"molecule": "C[Si](Cn1cncn1)(c1ccc(F)cc1)c1ccc(F)cc1", "outcome": "inactive"}
{"molecule": "COc1ccc(C(=CC(=O)N2CCOCC2)c2ccc(Cl)cc2)cc1OC", "outcome": "inactive"}
{"molecule": "CN(C)C(=O)Nc1cccc(C(F)(F)F)c1", "outcome": "inactive"}
{"molecule": "CCc1cccc(C)c1N(C(=O)CCl)C(C)COC", "note": "(stereo not given)", "outcome": "inactive"}
{"molecule": "CCOC(=O)CC(SP(=O)(OC)OC)C(=O)OCC", "note": "(stereo not given)", "outcome": "inactive"}
{"molecule": "CC[C@H](C)[C@H]1O[C@]2(C=C[C@@H]1C)C[C@@H]1C[C@@H](C/C=C(\\C)[C@@H](O[C@H]3C[C@H](OC)[C@@H](O[C@H]4C[C@H](OC)[C@@H](NC)[C@H](C)O4)[C@H](C)O3)[C@@H](C)/C=C/C=C3\\CO[C@@H]4[C@H](O)C(C)=C[C@@H](C(=O)O1)[C@]34O)O2", "AC50": "8.45 µM (active)"}
{"molecule": "CCOP(=S)(OCC)OC(Cl)C(Cl)(Cl)Cl", "note": "(stereo not given)", "outcome": "inactive"}
{"molecule": "C#CC(C)(C)NC(=O)c1cc(Cl)cc(Cl)c1", "outcome": "inactive"}
{"molecule": "Cc1nn(-c2cc(NS(C)(=O)=O)c(Cl)cc2Cl)c(=O)n1C(F)F", "outcome": "inactive"}
{"molecule": "CC1=NNC(=O)N(/N=C/c2cccnc2)C1", "outcome": "inactive"}
{"molecule": "C[N+]1(C)CCCCC1", "outcome": "inactive"}
{"molecule": "N#CSCSC#N", "AC50": "6.29 µM (active)"}
{"molecule": "CNC(=O)ON=C(SC)C(=O)N(C)C", "outcome": "inactive"}
{"molecule": "CCc1cnc(C2=NC(C)(C(C)C)C(=O)N2)c(C(=O)O)c1", "note": "(stereo not given)", "outcome": "inactive"}
{"molecule": "CCOP(=S)(OCC)SCCSCC", "outcome": "inactive"}
{"molecule": "O=C(O)c1cc(Oc2ccc(C(F)(F)F)cc2Cl)ccc1[N+](=O)[O-]", "outcome": "inactive"}
{"molecule": "CCc1cccc(CC)c1N(COC)C(=O)CCl", "AC50": "15.3 µM (active)"}
{"molecule": "Nc1nc(N)nc(NC2CC2)n1", "outcome": "inactive"}
{"molecule": "CCOP(=S)(OCC)Oc1cc(C)nc(C(C)C)n1", "outcome": "inactive"}
{"molecule": "CCC(=NOC/C=C/Cl)C1=C(O)CC(C2CCOCC2)CC1=O", "note": "(stereo not given)", "outcome": "inactive"}
{"molecule": "C=C(C)[C@H]1Cc2c(ccc3c2O[C@@H]2COc4cc(OC)c(OC)cc4[C@@H]2C3=O)O1", "AC50": "8.68 µM (active)"}
{"molecule": "COc1cccc(C(=O)NN(C(=O)c2cc(C)cc(C)c2)C(C)(C)C)c1C", "outcome": "inactive"}
{"molecule": "CCOP(=O)(SC(C)CC)N1CCSC1=O", "note": "(stereo not given)", "outcome": "inactive"}
